Measured values as given in PubChem BioAssay (NCATS).
Records with an inconclusive call do not appear. The source made the active and inactive calls. Calls follow the shape of the full dose curve.

target: Vitamin D3 receptor (Homo sapiens) (UniProt P11473); assay: qHTS assay for small molecule antagonists of vitamin D receptor signaling (AID 588541); settings: HEK293T VDR-UAS-bla, beta-lactamase ratio, antagonist mode; series mostly up to 76.7 µM; activity change, negative = inhibition: at the top concentration;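 also: receptor activated by calcitriol during compound treatment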
Excerpt: NIH Chemical Genomics Center [NCGC]
U.S. Environmental Protection Agency [EPA]
National Institutes of Environmental Health Sciences [NIEHS]
National Toxicology Program [NTP]
The Vitamin D receptor (VDR) is a member of nuclear hormone receptor superfamily and it plays a critical role in calcium homeostasis and bone metabolism. It plays a role in inducing cell differentiation, inhibiting cell growth and in thrombogenicity. So, VDR that mediates these effects represents a pharmacological target in prevention and treatment of hyperproliferative malignancies, such as cancer and psoriasis, cardiovascular, immunological, inflammatory and renal diseases etc.
NCGC Assay Protocol Summary
Using a beta-lactamase reporter-gene under control of Vitamin D receptor (VDR) response element, a cell-based assay [GeneBLAzer (VDR -UAS-bla assay developed by Invitrogen] was used to measure VDR ligands signaling. GeneBLAzer VDR -UAS-bla HEK293T cells were used with assay medium containing 2% charcoal-stripped FBS. The assay was performed in clear bottom black Greiner 1536-well plates. Library compounds were measured for their ability to inhibit the reporter gene activity. Compounds were screened in a titration series in 1536-well format. The fluorescence intensity (405 nm excitation, 460/530 nm emission) was measured using an EnVision plate reader. Data was normalized relative to 1-alpha,25-Dihydroxy vitaminD3 control (50 nM, 100%) and DMSO only wells (basal, 0%). Concentration-response titration points for each compound were fitted to the Hill equation yielding concentrations of half-maximal inhibition (IC50) and maximal response (efficacy) values.
qHTS protocol for VDR beta-lactamase assay in antagonist mode
[Step] [Parameter] [Value] [Description]
1. Reagent; 5 uL; 2000 cells/well
2. Incubation; 37 C for 5 hrs
4. Controls (DMSO); 23 nL,
5. Agonist (Stimulator); 1uL; 1-alpha,25-Dihydroxy vitaminD3 at 50 nM and 3 nM final concentrations
6. Incubation; 37 C for 16 hrs
7. Detection reagent; 1 uL of CCF4-dye
8. Incubation; RT for 2 hrs
9. Detection; Fluorescence; Envision plate reader
% is scaled to controls: 0 for no effect and ±100 for the full control effect.

Sequence of Vitamin D3 receptor (Homo sapiens) (P11473 whole entry, looked up): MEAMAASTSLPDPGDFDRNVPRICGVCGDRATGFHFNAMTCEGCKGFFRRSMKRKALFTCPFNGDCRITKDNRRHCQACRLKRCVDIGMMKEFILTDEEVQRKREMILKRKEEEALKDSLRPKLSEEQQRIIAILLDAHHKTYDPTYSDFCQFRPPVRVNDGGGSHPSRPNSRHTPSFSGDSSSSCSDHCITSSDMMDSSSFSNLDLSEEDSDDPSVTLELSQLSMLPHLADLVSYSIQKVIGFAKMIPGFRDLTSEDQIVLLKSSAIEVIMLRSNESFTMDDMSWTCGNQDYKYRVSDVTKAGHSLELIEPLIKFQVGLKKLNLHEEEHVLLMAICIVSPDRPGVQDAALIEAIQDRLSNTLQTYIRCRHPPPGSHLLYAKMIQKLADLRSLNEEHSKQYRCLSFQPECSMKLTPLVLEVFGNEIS

SMILES	activity change, negative = inhibition	outcome
CC(C)[N+](=O)[O-]	-5.26% (inactive)	
Nc1ccc(-c2ccc(N)cc2)cc1	-1.62% (inactive)	
Clc1ccc(Cl)c(Cl)c1		inactive
C=CCc1cc(OC)c2c(c1)OCO2	4.77% (inactive)	
Cc1ccc2c(C)cccc2c1	2.17% (inactive)	
C(CCOCC1CO1)COCC1CO1 (stereo not given)	5.94% (inactive)	
ClP(Cl)(Cl)(Cl)Cl	1.56% (inactive)	
Nc1ccc2ccccc2c1	-10.2% (inactive)	
Clc1cccc(Cl)c1Cl		inactive
O=C(O)c1cc(Cl)ccc1Cl	4.58% (inactive)	
O=Cc1ccc(Cl)cc1Cl	0.854% (inactive)	
O=S(=O)(O)F	-5.13% (inactive)	
S=C1NCCN1		inactive
O=C(Cl)OCc1ccccc1	2.62% (inactive)	
OCCBr	3.95% (inactive)	
ClC(Cl)(Cl)C(Cl)(Cl)Cl	3.93% (inactive)	
C=COC(C)=O	-3.89% (inactive)	
CC(C)CON=O	-0.506% (inactive)	
C=CC=O	0.966% (inactive)	
Nc1cccc(Cl)c1	-2.98% (inactive)	

SMILES	activity change, negative = inhibition	outcome
CNC(=O)O/N=C/C(C)(C)S(C)=O (stereo not given)		inactive
Clc1ccc(C(c2ccccc2Cl)C(Cl)(Cl)Cl)cc1 (stereo not given)	-8.87% (inactive)	
O=[N+]([O-])c1cc(Cl)c(Cl)c(Cl)c1	1.7% (inactive)	
Cc1cc(Cl)ccc1O	5.33% (inactive)	
c1ccc(NNc2ccccc2)cc1		inactive
O=C(O)C(Cl)Br (stereo not given)	-6.9% (inactive)	
Clc1ccc(C(Cl)(Cl)Cl)c(Cl)c1	-5.42% (inactive)	
O=Cc1ccc2c(c1)OCO2	1.69% (inactive)	
CCBr	3.65% (inactive)	
ClCc1ccccc1	8.04% (inactive)	
CCCBr	5.28% (inactive)	
Nc1ccc(-c2ccc(N)c(Cl)c2)cc1Cl		inactive
O=[N+]([O-])c1cccc(CCl)c1	-10.4% (inactive)	
C[N+](=O)[O-]	-3.65% (inactive)	
O=C(O)c1cccc(Cl)c1	2.15% (inactive)	
CN(C)C(=O)Nc1ccc(Cl)cc1		inactive
CC(=O)CCC(C)=O	3.89% (inactive)	
Nc1ccc(Cc2ccc(N)c(Cl)c2)cc1Cl	-2.77% (inactive)	
O=[N+]([O-])c1ccc(Cl)c(Cl)c1Cl	8.71% (inactive)	
Nc1ccc(Cl)c(Cl)c1	-3.83% (inactive)	
